Assay results published in PubChem BioAssay.
For part of these data: Entries with a potency or affinity are not part of this list. The source made the active and inactive calls.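 How the source made its calls, unless noted: active means fluorescence ratio normalized to control raised more than 50% in primary screen plus both repeat runs; inactive means the rest.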

Legend:
[1] = system: TRPC4 beta (transient receptor potential cation channel C4), mouse; assay: TRPC4 cation channel opening, retest – cell-based, Fluo4 calcium, HEK293 TRPC4beta/mu-opioid, duplicates, 10 µM, confirmation (AID 2426); conditions: Fluo4 calcium fluorescence, at 10 µM; stronger effect = higher value
[2] = system: transient receptor potential cation channel C4 beta (TRPC4), mouse; assay: TRPC4 cation channel opening, second retest – cell-based, second round, Fluo4, HEK293 TRPC4beta/mu-opioid, 1 µM, confirmation (AID 2461;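 active means primary screen active and over 50% activation in each of two duplicate runs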); conditions: Fluo4 calcium fluorescence, at 1 µM; stronger effect = higher value
[3] = system: TRPC4 (transient receptor potential cation channel C4 beta), mouse; assay: potentiation of DAMGO EC20 TRPC4 response – cell-based, second round, Fluo-4, HEK293 TRPC4beta/mu-opioid, 1 µM, confirmation (AID 2554;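 active means primary screen hit whose fluorescence ratio, in both repeats, exceeds the weak agonist control mean by 3 SD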); conditions: DAMGO EC20, Fluo-4 calcium flux, at 1 µM; stronger effect = higher value
[4] = system: TRPC4 beta (transient receptor potential cation channel C4), mouse; assay: potentiation of DAMGO EC20 TRPC4 response – cell-based, Fluo-4, HEK293 TRPC4beta/mu-opioid, confirmation (AID 2555;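 active means primary screen hit whose calcium fluorescence ratio, in both repeats, exceeds the weak agonist control mean by 3 SD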); conditions: DAMGO EC20, Fluo-4 calcium flux, at 10 µM; stronger effect = higher value
[5] = molecular target: Short transient receptor potential channel 4 (Mus musculus) (UniProt Q9QUQ5); assay: blockers of DAMGO-evoked TRPC4 calcium flux – cell-based, Fluo4, HEK293 TRPC4beta/mu-opioid, confirmation (AID 2636;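 active means calcium signal cut by more than 3 SD below the full-agonist control yet still positive, in both repeats and the earlier primary screen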); conditions: at 10 µM; stronger effect = higher value
Sequence of Short transient receptor potential channel 4 (Mus musculus) (Q9QUQ5 whole entry, looked up): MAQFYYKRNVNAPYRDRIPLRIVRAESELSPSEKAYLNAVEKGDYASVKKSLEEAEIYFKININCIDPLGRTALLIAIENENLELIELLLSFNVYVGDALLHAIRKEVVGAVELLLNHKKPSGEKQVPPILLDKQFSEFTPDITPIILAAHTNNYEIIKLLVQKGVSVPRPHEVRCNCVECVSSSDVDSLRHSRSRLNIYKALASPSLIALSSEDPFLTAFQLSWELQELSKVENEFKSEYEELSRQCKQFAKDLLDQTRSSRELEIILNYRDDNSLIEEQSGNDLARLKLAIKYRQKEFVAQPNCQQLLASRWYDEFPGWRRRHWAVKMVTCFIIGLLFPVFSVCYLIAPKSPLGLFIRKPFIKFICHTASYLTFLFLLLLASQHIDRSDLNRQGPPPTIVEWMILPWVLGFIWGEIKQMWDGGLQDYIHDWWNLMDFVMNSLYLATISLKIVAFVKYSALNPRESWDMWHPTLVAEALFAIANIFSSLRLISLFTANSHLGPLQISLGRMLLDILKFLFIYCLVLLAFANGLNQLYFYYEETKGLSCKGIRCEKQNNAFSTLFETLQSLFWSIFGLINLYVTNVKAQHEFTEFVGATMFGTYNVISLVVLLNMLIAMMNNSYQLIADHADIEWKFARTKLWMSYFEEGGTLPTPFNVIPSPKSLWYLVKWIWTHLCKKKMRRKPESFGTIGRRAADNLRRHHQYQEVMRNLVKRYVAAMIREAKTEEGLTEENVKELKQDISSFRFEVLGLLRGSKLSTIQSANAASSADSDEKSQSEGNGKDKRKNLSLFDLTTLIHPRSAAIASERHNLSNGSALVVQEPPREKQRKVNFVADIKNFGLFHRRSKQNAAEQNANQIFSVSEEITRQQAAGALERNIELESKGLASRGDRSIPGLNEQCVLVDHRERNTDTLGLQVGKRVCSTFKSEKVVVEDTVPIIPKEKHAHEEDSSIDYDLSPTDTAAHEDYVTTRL

[6] = molecular target: Short transient receptor potential channel 4 (Mus musculus) (UniProt Q9QUQ5); assay: blockers of DAMGO-evoked TRPC4 calcium flux – cell-based, second round, Fluo4, HEK293 TRPC4beta/mu-opioid, 1 µM, confirmation (AID 2637;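 active means calcium signal ratio cut to more than 3 SD under the fully stimulated control mean yet still positive, in both repeats and the primary screen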); conditions: at 1 µM; stronger effect = higher value
[7] = molecular target: Short transient receptor potential channel 4 (Mus musculus) (UniProt Q9QUQ5); assay: calcium entry via TRPC4 opening agents – cell-based, HEK293 TRPC4/mu-opioid, Fluo-4 calcium, dose response (AID 434937;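 active means primary screen activator hit with a dose response curve and TRPC4 channel activation at any tested dose; inactive means no activation, no dose response, or not a primary hit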)
[8] = molecular target: Short transient receptor potential channel 4 (Mus musculus) (UniProt Q9QUQ5); assay: potentiation of DAMGO-evoked TRPC4 calcium signal – cell-based, HEK293 TRPC4/mu-opioid, Fluo-4 calcium, EC20 DAMGO, dose response (AID 434941;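 active means earlier screen potentiator hit that boosts the TRPC4 ion channel at some dose, with a dose response; inactive means no potentiation, no dose response, or not a prior hit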;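 further: calcium entry triggered by an EC20 dose of DAMGO at the co-expressed mu-opioid receptor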)
[9] = molecular target: Short transient receptor potential channel 4 (Mus musculus) (UniProt Q9QUQ5); assay: block of DAMGO-driven TRPC4 calcium entry – cell-based, HEK293 TRPC4/mu-opioid, Fluo-4 calcium, dose response (AID 434942;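 active means primary screen inhibitor hit that blocks the TRPC4 channel at some tested dose, yielding a dose curve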)
[10] = molecular target: Short transient receptor potential channel 6 (Mus musculus) (UniProt Q61143); assay: TRPC6 blockade by TRPC4 inhibitor hits – cell-based, HEK293, membrane potential dye, duplicate, selectivity assay for TRPC4 inhibitor project, confirmation (AID 434948;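 active means active in primary screen and both duplicates, each dropping signal beyond three positive-control SD with fluorescence still positive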); conditions: HEK293 TRPC6, membrane potential dye fluorescence, at 10 µM, stimulated with maximal-effect acetylcholine; stronger effect = higher value
Sequence of Short transient receptor potential channel 6 (Mus musculus) (Q61143 whole entry, looked up): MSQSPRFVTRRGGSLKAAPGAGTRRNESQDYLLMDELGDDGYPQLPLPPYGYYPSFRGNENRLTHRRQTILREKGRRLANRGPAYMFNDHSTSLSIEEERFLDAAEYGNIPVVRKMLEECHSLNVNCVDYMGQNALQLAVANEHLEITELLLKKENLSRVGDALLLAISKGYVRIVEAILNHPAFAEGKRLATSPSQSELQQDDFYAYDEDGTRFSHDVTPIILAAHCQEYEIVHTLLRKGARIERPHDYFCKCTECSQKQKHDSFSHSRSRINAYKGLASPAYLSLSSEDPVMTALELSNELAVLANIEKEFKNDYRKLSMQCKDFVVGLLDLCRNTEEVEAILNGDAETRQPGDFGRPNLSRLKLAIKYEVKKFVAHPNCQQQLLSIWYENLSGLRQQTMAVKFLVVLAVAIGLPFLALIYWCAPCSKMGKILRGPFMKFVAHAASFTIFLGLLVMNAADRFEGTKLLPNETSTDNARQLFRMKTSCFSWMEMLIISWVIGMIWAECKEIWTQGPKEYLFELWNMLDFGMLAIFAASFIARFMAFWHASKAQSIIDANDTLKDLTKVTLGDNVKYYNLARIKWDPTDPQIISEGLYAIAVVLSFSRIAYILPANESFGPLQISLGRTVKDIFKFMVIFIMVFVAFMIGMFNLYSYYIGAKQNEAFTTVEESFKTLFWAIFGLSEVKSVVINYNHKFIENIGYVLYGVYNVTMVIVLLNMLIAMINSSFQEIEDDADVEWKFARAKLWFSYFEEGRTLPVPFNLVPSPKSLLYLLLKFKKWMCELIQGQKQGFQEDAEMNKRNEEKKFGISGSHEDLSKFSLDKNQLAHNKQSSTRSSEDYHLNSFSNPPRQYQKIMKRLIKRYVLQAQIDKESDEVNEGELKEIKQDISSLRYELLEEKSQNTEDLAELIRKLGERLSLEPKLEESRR

[11] = molecular target: Short transient receptor potential channel 6 (Mus musculus) (UniProt Q61143); assay: TRPC6 opening by TRPC4 activator hits – cell-based, HEK293, membrane potential dye, duplicate, selectivity assay for TRPC4 activator project, confirmation (AID 434950;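 active means membrane potential signal rise above negative control mean plus 3 SD in both duplicates, also active in the earlier TRPC4 screen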;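 on activation: 0% = buffer only wells and 100% = acetylcholine maximal-effect wells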); conditions: HEK293 TRPC6, membrane potential fluorescence, at 10 µM; activation: stronger effect = higher value; outcome: activation
[12] = molecular target: Short transient receptor potential channel 6 (Mus musculus) (UniProt Q61143); assay: positive modulators of mouse TRPC6 channel – HEK293 cells, membrane potential dye, duplicate, selectivity assay for TRPC4 potentiator project, confirmation (AID 434952;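 active means compound raising the membrane signal above positive-control mean plus 3 SD in both repeats, and a primary screen hit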); conditions: HEK293 TRPC6, membrane potential dye fluorescence, at 10 µM, maximal acetylcholine added after compound; stronger effect = higher value
[13] = molecular target: Short transient receptor potential channel 4 (Mus musculus) (UniProt Q9QUQ5); assay: calcium flux activators in TRPC4/5HT1a cells, counter-screen for TRPC4 activator project, cell-based, second counter screen, HEK293 TRPC4/5HT1a, Fluo-4 (AID 434977;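 active means calcium signal rise above buffer-control mean plus 5 SD in both duplicates, and also a hit in the primary screen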); conditions: Fluo-4 calcium flux, at 10 µM; stronger effect = higher value
[14] = serotonin-gated TRPC4 signal block – cell-based, second counter screen, HEK293 TRPC4/5HT1a, Fluo-4, counter-screen for TRPC4 inhibitor project, confirmation (AID 434978;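 active means primary screen active whose calcium signal fell more than 3 SD beyond the full-serotonin control mean in both duplicate plates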;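 on outcome: serotonin given first at submaximal then at maximal dose after compound preincubation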); conditions: Fluo-4 calcium flux, at 10 µM, serotonin added to trigger calcium flux; stronger effect = higher value
[15] = system: TRPC4 (mouse), co-expressed with 5HT1a in HEK293; assay: enhancement of serotonin-evoked TRPC4 response – cell-based, second counter screen, HEK293 TRPC4/5HT1a, Fluo-4, counter-screen for TRPC4 potentiator project, confirmation (AID 434979;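 active means signal rise over 3 SD above mean of control wells given weak agonist, in both repeats and first screen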); conditions: Fluo-4 calcium flux, at 10 µM, serotonin added at its EC20 dose; stronger effect = higher value
[16] = nonspecific calcium rise without TRPC4 – cell-based, HEK293 mu-opioid receptor line, counter-screen for TRPC4 activator project, confirmation (AID 449723;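 active means hit in primary screen, with calcium signal over 5 SD above buffer well mean in both duplicates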;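 further: counter screen cells carry the mu-opioid receptor alone and lack TRPC4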); conditions: HEK293 mu-opioid cells, Fluo-4 calcium fluorescence, at 10 µM; stronger effect = higher value
[17] = nonspecific potentiation of DAMGO calcium response – cell-based, HEK293 mu-opioid receptor line, counter-screen for TRPC4 allosteric potentiator project, confirmation (AID 449724;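 active means calcium signal rise more than 3 SD above the low-dose agonist control mean, in both duplicate plates and the primary screen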); conditions: HEK293 mu-opioid receptor cells, Fluo-4 calcium flux, at 10 µM, compound added before EC20 DAMGO stimulus; stronger effect = higher value

COc1ccccc1-c1cc(-c2ccccc2)nc(=O)[nH]1
active: potentiation [4] 22% | potentiation [15] 51.2%
inactive: outcome [1] | outcome [2] | outcome [3] | outcome [5] | outcome [6] | outcome [7] | outcome [8] | outcome [9] | outcome [10] | outcome [11] | outcome [12] | outcome [13] | outcome [14] | outcome [16] | outcome [17]

Cc1cccc(Cn2c(=O)c3c(nc4n3CCCN4Cc3ccccc3)n(C)c2=O)c1
active: potentiation [3] 14% | potentiation [4] 120% | potentiation [15] 75.2%
inactive: outcome [1] | outcome [2] | outcome [5] | outcome [6] | outcome [7] | outcome [8] | outcome [9] | outcome [10] | outcome [11] | outcome [12] | outcome [13] | outcome [14] | outcome [16] | outcome [17]

Cn1c(=O)c2c(nc(CN3CCc4ccccc4C3)n2Cc2cccc(Cl)c2)n(C)c1=O
active: potentiation [3] 6% | potentiation [4] 45% | potentiation [15] 78.3%
inactive: outcome [1] | outcome [2] | outcome [5] | outcome [6] | outcome [7] | outcome [8] | outcome [9] | outcome [10] | outcome [11] | outcome [12] | outcome [13] | outcome [14] | outcome [16] | outcome [17]

CC(C)Oc1ccc(CCC(=O)NNC(=S)NCc2ccccc2)cc1
active: activation [11] 37.5%
inactive: outcome [1] | outcome [2] | outcome [3] | outcome [4] | outcome [5] | outcome [6] | outcome [7] | outcome [8] | outcome [9] | outcome [10] | outcome [12] | outcome [13] | outcome [14] | outcome [15] | outcome [16] | outcome [17]

CC1CCCN(C2=C(NS(=O)(=O)c3ccc(Br)cc3)C(=O)c3ccccc3C2=O)C1 (stereo not given)
inactive: outcome [1] | outcome [2] | outcome [3] | outcome [4] | outcome [5] | outcome [6] | outcome [7] | outcome [8] | outcome [9] | outcome [10] | outcome [11] | outcome [12] | outcome [13] | outcome [14] | outcome [15] | outcome [16] | outcome [17]

CCN(CCO)Cc1csc2ccc(Br)cc12
inactive: outcome [1] | outcome [2] | outcome [4] | outcome [5] | outcome [6] | outcome [7] | outcome [8] | outcome [9] | outcome [10] | outcome [11] | outcome [12] | outcome [13] | outcome [14] | outcome [15] | outcome [16] | outcome [17]
active: potentiation [3] 12%

CC1CCC2C(C1)c1sc(=O)[nH]c1SC2(C)C (stereo not given)
inactive: outcome [1] | outcome [2] | outcome [3] | outcome [4] | outcome [5] | outcome [6] | outcome [7] | outcome [8] | outcome [9] | outcome [10] | outcome [11] | outcome [12] | outcome [13] | outcome [14] | outcome [15] | outcome [16] | outcome [17]

Clc1ccc(N=C2SCC3CCCCN23)cc1 (stereo not given)
inactive: outcome [1] | outcome [2] | outcome [3] | outcome [5] | outcome [6] | outcome [7] | outcome [8] | outcome [9] | outcome [10] | outcome [11] | outcome [12] | outcome [13] | outcome [14] | outcome [16] | outcome [17]
active: potentiation [4] 10% | potentiation [15] 35.2%

CC(C)c1ccc(C(C)NCCS(=O)(=O)c2ccc(Br)cc2)cc1 (stereo not given)
inactive: outcome [1] | outcome [2] | outcome [3] | outcome [4] | outcome [5] | outcome [6] | outcome [7] | outcome [8] | outcome [9] | outcome [10] | outcome [11] | outcome [12] | outcome [13] | outcome [14] | outcome [16] | outcome [17]
active: potentiation [15] 21.2%

CCN(CC)CCn1c(=N)n(CC(O)COc2cccc(C)c2)c2ccccc21 (stereo not given)
inactive: outcome [1] | outcome [2] | outcome [3] | outcome [4] | outcome [6] | outcome [7] | outcome [8] | outcome [9] | outcome [10] | outcome [11] | outcome [12] | outcome [13] | outcome [15] | outcome [16] | outcome [17]
active: inhibition [5] 88% | inhibition [14] 6.72%

NC(=O)NCCN1CCN(c2ncc(C(F)(F)F)cc2Cl)CC1
active: potentiation [3] 8% | potentiation [4] 11% | potentiation [15] 22%
inactive: outcome [1] | outcome [2] | outcome [5] | outcome [6] | outcome [7] | outcome [8] | outcome [9] | outcome [10] | outcome [11] | outcome [12] | outcome [13] | outcome [14] | outcome [16] | outcome [17]

CCc1cc(=O)oc2c(CNCc3ccccc3F)c(O)c(Cl)cc12
inactive: outcome [1] | outcome [2] | outcome [3] | outcome [4] | outcome [5] | outcome [6] | outcome [7] | outcome [8] | outcome [9] | outcome [10] | outcome [11] | outcome [12] | outcome [13] | outcome [14] | outcome [15] | outcome [16] | outcome [17]

CN(C)S(=O)(=O)c1ccc(Cl)c(C(=O)NC2CCN(Cc3ccccc3)C2)c1 (stereo not given)
inactive: outcome [1] | outcome [2] | outcome [3] | outcome [4] | outcome [5] | outcome [6] | outcome [7] | outcome [8] | outcome [9] | outcome [10] | outcome [11] | outcome [12] | outcome [13] | outcome [14] | outcome [16] | outcome [17]
active: potentiation [15] 15.3%

COc1ccc(Cc2noc(CN(C)CC3CCN(Cc4ccccc4)CC3)n2)cc1OC
inactive: outcome [1] | outcome [2] | outcome [3] | outcome [4] | outcome [5] | outcome [6] | outcome [7] | outcome [8] | outcome [9] | outcome [10] | outcome [11] | outcome [12] | outcome [13] | outcome [14] | outcome [15] | outcome [16] | outcome [17]

O=C(Nc1c(F)cc(F)cc1Br)c1cc(-c2ccc(O)cc2)on1
inactive: outcome [1] | outcome [2] | outcome [3] | outcome [4] | outcome [5] | outcome [6] | outcome [7] | outcome [8] | outcome [9] | outcome [10] | outcome [11] | outcome [12] | outcome [13] | outcome [14] | outcome [15] | outcome [16] | outcome [17]
